Rows were chosen to be rich in hits. Some 3.5% of all compounds tested hit in one or more screens of this group.
FBW7 act – activators of human E3 ligase FBW7; Q969H0; AlphaScreen FBW7–phospho-cyclin E peptide binding, activator screen; normalized activity (activation), % at 26.1 µM; actives 0.13% (n = 650,000); AID 1259310; in the data active means normalized activity above about 1.9%;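 further: purified mutant Fbw7 with reduced substrate affinity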
GPR151 activ – activators of human GPR151 | Q8TDV0 | PathHunter beta-arrestin GPR151 cells, luminescence | activation, % at 11.2 µM | actives 1% (n = 650,000) | AID 1508602; in the data active means activation above about 4.9%;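 further: 0% = median of compound wells and 100% = cells with positive control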
MITF primary – blocks human microphthalmia-associated transcription factor; AlphaScreen MITF homodimerization, bead proximity signal; O75030; inhibition, % at 2.6 µM; actives 0.91% (n = 650,000); in the data active means inhibition above about 50%;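 further: 0% = vehicle wells with protein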
Target sequence (O75030 whole entry, looked up): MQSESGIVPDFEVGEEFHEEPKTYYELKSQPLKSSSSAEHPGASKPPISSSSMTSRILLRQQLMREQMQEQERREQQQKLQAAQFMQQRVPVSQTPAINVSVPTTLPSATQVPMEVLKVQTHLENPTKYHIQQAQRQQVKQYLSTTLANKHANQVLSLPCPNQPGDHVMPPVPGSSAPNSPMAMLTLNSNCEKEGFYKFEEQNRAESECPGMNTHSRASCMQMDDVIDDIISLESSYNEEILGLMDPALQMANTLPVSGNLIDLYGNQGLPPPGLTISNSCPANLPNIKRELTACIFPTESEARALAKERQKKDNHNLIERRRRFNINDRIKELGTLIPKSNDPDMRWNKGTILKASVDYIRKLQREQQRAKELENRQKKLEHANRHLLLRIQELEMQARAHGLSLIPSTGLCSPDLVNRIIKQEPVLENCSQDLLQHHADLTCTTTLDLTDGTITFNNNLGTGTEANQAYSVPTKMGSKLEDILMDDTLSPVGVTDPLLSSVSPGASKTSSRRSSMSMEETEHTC
TEAD-YAP inh – TEAD-YAP interaction inhibition; HEK-TIYL cells, TEAD-Gal4/YAP UAS-luciferase luminescence; inhibition, % at 9.12 µM; actives 1.4% (n = 640,000); in the data active means inhibition above about 32%;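 further: 0% = median of test compound wells and 100% = reference inhibitor wells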
The depositor's hits bear a star; / = no result shown; ! = a repeat was not active.

SMILES | FBW7 act | GPR151 activ | MITF primary | TEAD-YAP inh
CCCOc1ccc(S(=O)(=O)NCc2ccncc2)c2ccccc12 | 0.0 | -0.1 | 15.7 | 32.4*
COc1cccc(OC)c1C(=O)N1C[C@@H]2C[C@H]1C(=O)N2c1ccccc1Cl | 0.1 | -1.1 | 16.2 | 33.2*
COc1ccccc1C(=O)N/N=C/c1c(O)ccc2ccccc12 | 0.1 | 0.9 | 12.3 | 37.0*
Cc1nc2ccccc2n1Cc1nnc(-c2ccccc2)o1 | 0.0 | 1.7 | 4.0 | 39.8*
O=C1CSc2ccc(C(=O)N3CCN(c4cccc(Cl)c4)CC3)cc2N1 | 0.6 | 0.3 | 14.6 | 56.1*
CC(C)CCOC(=O)c1cc(-c2cc(C(=O)OCCC(C)C)c3ccccc3n2)nc2ccccc12 | 0.3 | -0.5 | 14.3 | 5.0
Cc1nc(N)n(N)c(=O)c1CCCN1C(=O)c2ccccc2C1=O | 0.1 | -1.7 | 1.7 | -61.1
CCOC(=O)C1(Cc2ccc(Cl)cc2)CCN(CC)CC1 | 0.2 | -0.4 | 11.4 | -3.9
CN(C)c1ccc(-c2nc3ccccc3[nH]2)cc1 | 0.2 | -10.1 | 20.6 | 95.7*
O=C(NCc1n[nH]c(=S)n1Cc1ccccc1)c1cccs1 | -0.2 | -0.9 | -0.6 | -5.9
CCN1CCCC1CNCc1ccccc1Cl (centres undefined) | 0.1 | -0.8 | 2.2 | 5.2
CCOc1cc(C2C(C#N)=C(N)Oc3c2ccc2ccccc32)cc(Br)c1O (centres undefined) | 0.0 | 0.2 | 0.9 | 64.6*
COc1cc(Nc2nc(Nc3cccc(N(C)C)c3)ncc2C)cc(OC)c1OC | 0.0 | -1.0 | 11.1 | 54.1*
CC1=C(C(=O)Nc2ccc(Br)cn2)C(c2cccs2)C2=C(CC(C)(C)CC2=O)N1 (centres undefined) | 0.1 | 0.0 | -0.5 | 35.3*
O=C1CCCN1CCCNc1nc(NCCCN2CCCC2=O)c2ncn(-c3ccccc3)c2n1 | -0.1 | -0.8 | -8.4 | -2.2
COc1cc(Nc2nc(C)cc(Nc3ccc(NC(C)=O)cc3)n2)cc(OC)c1OC | -0.1 | 0.8 | 14.8 | -0.8
CC1CN(Cc2cc([N+](=O)[O-])c3cccnc3c2O)CC(C)O1 (centres undefined) | -0.7 | -0.7 | 83.7* | 53.8*
Cc1cc(-c2nc3ccccc3s2)ccc1N | 0.2 | -7.6 | 3.0 | 81.0*
Oc1c(CN2CCN(c3cccc(Cl)c3)CC2)cc(Cl)c2cccnc12 | -0.8 | -0.1 | 8.3 | 6.8
CCN(CC)C(=O)c1ccc(NS(=O)(=O)c2c(Cl)cccc2Cl)cc1 | -0.1 | 2.1 | 0.0 | -1.5
CCC(=O)NC(c1ccccc1)c1cc([N+](=O)[O-])c2cccnc2c1O (centres undefined) | -0.9 | -1.2 | 84.0* | -6.1
Nc1[nH]c(=S)nc2sc3c(c12)CCCCC3 | -0.1 | -0.2 | 5.6 | -1.6
Oc1cccc(-c2cnn3c(NCc4ccco4)ccnc23)c1 | -0.7 | 0.3 | -16.6 | 88.7*
Cc1cc(C)cc(Oc2nc3ccccn3c(=O)c2/C=C(\C#N)C(=O)N2CCOCC2)c1 | -0.1 | 0.7 | 13.1 | 37.4*
COc1ccccc1C(=O)Nc1nc2ccc3sc(C)nc3c2s1 | 0.0 | -1.7 | -19.1 | 52.4*
SMILES | FBW7 act | GPR151 activ | MITF primary | TEAD-YAP inh
COc1ccc(S(=O)(=O)N2CCN(Cc3ccccc3F)CC2)cc1 | -0.2 | 0.7 | 7.3 | 4.7
O=[N+]([O-])c1cccc2c(NS(=O)(=O)c3ccc(Cl)cc3)cccc12 | -0.4 | 0.2 | -2.0 | -7.2
COC(=O)C1=C(C)N(C)C(=O)/C1=C\c1cc(OC)ccc1OC | -0.2 | 0.8 | 14.0 | -2.1
NNc1nncc2ccccc12 | 0.7 | -0.9 | 5.0 | 37.3*!
CC(=O)N(Cc1ccc(F)cc1)C1=C(NCCc2ccccc2)C(=O)c2ccccc2C1=O | -0.3 | 2.4 | 15.2 | 59.8*
O=C(CCCCC(=O)NNC(=O)CCc1ccccc1)NNC(=O)CCc1ccccc1 | 2.3* | -1.7 | 9.6 | 1.9
CC(=O)c1cccc(NC(=O)Cn2ccc([N+](=O)[O-])n2)c1 | 0.4 | 0.4 | 14.4 | 8.9
O=C(COc1ccccc1[N+](=O)[O-])NC(=S)Nc1ccccc1N1CCOCC1 | 0.1 | -0.6 | 2.5 | -6.8
Cc1ncn(-c2ccc(Nc3nccc(-c4cc(C#N)cc(NC(C)C)c4)n3)cc2)n1 | 0.1 | 1.0 | 13.4 | 10.1
Cc1cc(C(=O)COC(=O)c2n[nH]c3ccccc23)c(C)n1CC1CCCO1 (centres undefined) | -0.3 | -6.6 | -1.4 | 93.7*
CNC(=O)c1ccccc1Nc1cc(Nc2ccc(-c3cncnc3)cc2)ncc1C(F)(F)F | 0.0 | 0.9 | 8.5 | 32.3*
O=C(COc1ccc(Cl)cc1)N(Cc1cccs1)C1CCS(=O)(=O)C1 (centres undefined) | 0.1 | -0.3 | -3.6 | -1.0
O=C(Nc1ccnc(=O)[nH]1)c1ccccc1 | -0.8 | 0.4 | 43.2 | -17.1
COCc1oc2ccc(NS(=O)(=O)c3ccc(C)cc3)cc2c1C(=O)OC | -0.1 | -1.2 | -7.0 | 55.0*
OC1CCCN(c2ncn(-c3ccc(Nc4nccc(-c5cc(F)cc(N6CCOCC6)c5)n4)cc3)n2)C1 (centres undefined) | 0.2 | -1.9 | 13.8 | 56.8*
Cc1nc(N2CCCc3ccccc32)c2cc(C)sc2n1 | 0.1 | 0.0 | -13.0 | 45.5*
CC1CCCC(C)N1C(=O)c1ccc(NC(=O)Nc2cccc3ccccc23)cc1 (centres undefined) | -0.1 | 0.1 | 8.6 | 4.7
CC(C)CCOc1ccc(C(=O)OCC(=O)Nc2ccc([N+](=O)[O-])cc2C#N)cc1 | 0.3 | -1.9 | 13.2 | 1.6
Nc1ccc2nc(-c3ccccn3)[nH]c2c1 | -1.8 | -7.0 | 34.1 | -21.6
CC[n+]1c(/C=C2\Sc3ccccc3N2C)ccc2ccc(C)cc21 | -0.3 | 0.3 | 0.7 | 77.2*
O=C(OCC(=O)C12CC3CC(CC(C3)C1)C2)C1COc2ccccc2O1 (centres undefined) | 0.3 | 0.9 | 4.5 | 5.1
CCOC(=O)c1cccc(NC(=O)COc2ccc(Cl)cc2Cl)c1 | 0.1 | 3.9 | 7.4 | 81.3*
CC1=CC(=O)C=C(C)C1=NOC(=O)c1ccc(Cl)cc1 | 0.1 | -0.2 | 72.6* | 7.9
CCN1C(=O)C(=Cc2ccc(-c3ccc(C(C)=O)cc3)o2)C(=O)N(CC)C1=S | -0.3 | 0.9 | 78.1* | -6.7
CNC(=O)c1ccccc1Nc1cc(Nc2ccc(N3CCOCC3)cc2F)ncc1C(F)(F)F | -0.1 | -2.7 | 3.8 | 67.1*
SMILES | FBW7 act | GPR151 activ | MITF primary | TEAD-YAP inh
CC1(C)[C@H]2CC=C(CN3CCc4nnc(CCNC(=O)c5ccoc5)n4CC3)[C@@H]1C2 | 0.0 | -0.5 | -5.7 | -18.7
O=C(O)c1cc(N2C(=O)C3CC=CCC3C2=O)ccc1N1CCOCC1 (centres undefined) | 2.0* | 0.1 | 6.8 | 11.3
COc1ccc2c(c1)CC(c1nc(N3CCOCC3)c3ccc(-c4cn[nH]c4C)cc3n1)CO2 (centres undefined) | 1.1 | 0.0 | 5.9 | 16.3
O=C1CSC(c2cc3c(cc2Br)OCO3)N1c1cccc(C(F)(F)F)c1 (centres undefined) | -0.1 | 0.3 | -3.3 | -11.4
O=C(CSc1ccsc1[N+](=O)[O-])N1CCN(C2CCCCC2)CC1 | 0.0 | -0.3 | 9.9 | -14.2
COc1ccc(NC(=O)/C(C#N)=C\c2ccc(N(C)C)o2)cc1 | -0.2 | 2.1 | -16.5 | 33.3*
Nc1c2ccccc2nc2ccccc12 | 0.6 | -0.4 | 21.1 | 74.5*

Source: PubChem BioAssay (The Scripps Research Institute Molecular Screening Center)
